According to PubChem BioAssay (Tox21):
Results filed as inconclusive are left out. The source made the active and inactive calls. Unless noted, the call rests on the fitted dose curve; in most records, active means well fitted curve in the direction sought with a large enough effect in the repeat runs; inconclusive means weak or mixed curves; inactive means no such curve, though single readings can be large; an effect the other way counts as inactive or inconclusive.

What was measured:
[1] = qHTS assay to identify small molecule antagonists of the vitamin D receptor (VDR) signaling pathway - cell viability counter screen (AID 743225); further: nearly all actives have a fitted effect of over 50% in size
Summary of the method: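 Cytotoxicity counter screen read by CellTiter-Glo luminescence (30 min, room temperature) in the same wells as the VDR-bla antagonist readout. HEK 293T VDR-UAS-bla cells had 16 h at 37C with compound and 3 nM (final) 1-alpha,25-dihydroxyvitamin D3, then 2 h with FRET substrate.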

[2] = qHTS assay to identify small molecule agonists of the NFkB signaling pathway (AID 1159509; active means well fitted curve in the direction sought with a large enough effect in the signal ratio in the repeat runs, not every such curve was filed as active; the % refers to the signal ratio; further: series mostly up to about 61 µM)
Summary of the method: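 Pathway activation was measured in ME-180 cells stably expressing beta-lactamase under NF-kB response element control. Substrate cleavage was read as the 460/530 nm emission shift after 5 hr compound incubation.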

[3] = qHTS assay to identify small molecule agonists of the NFkB signaling pathway - cell viability counter screen (AID 1159515; calls by dose curve; further: series mostly up to about 61 µM; nearly all actives have a fitted effect of over 55% in size)
Summary of the method: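 Read by CellTiter-Glo luminescence (30 min, room temperature) in the wells also used for the beta-lactamase FRET read. ME-180 NFkB-bla cells at 2,000 per well were plated overnight, then exposed to compound for 5 hr at 37 C.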

[4] = qHTS assay to identify small molecule agonists of the endoplasmic reticulum stress response signaling pathway (AID 1159516; active means well fitted activation curve with a large enough effect in the signal ratio in the repeat runs, not every such curve was filed as active; the % refers to the signal ratio)
Summary of the method: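 Ratiometric FRET readout (405 nm excitation; 460 and 530 nm emission) of a beta-lactamase gene driven by the ER stress response element, after 2 hr substrate loading. HeLa ESRE-bla cells were seeded overnight and treated with compounds for only 5 hr at 37 C.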

[5] = qHTS assay to identify small molecule agonists of the endoplasmic reticulum stress response signaling pathway - cell viability counter screen (AID 1159517; calls by dose curve; further: series mostly up to about 61 µM; nearly all actives have a fitted effect of over 50% in size)
Summary of the method: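 ESRE-bla HeLa cells (1,500/well) were plated overnight at 37 C and exposed to compounds for 5 hr. After the 2 hr beta-lactamase substrate read, CellTiter-Glo went into the same wells, and luminescence was read after 30 min at room temperature.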

[6] = qHTS assay to identify small molecule antagonists of the retinoid-related orphan receptor gamma (ROR-gamma) signaling pathway - cell viability counter screen (AID 1159520); further: nearly all actives have a fitted effect of over 50% in size
Summary of the method: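 Cytotoxicity was read from cellular ATP (CellTiter-Glo luminescence) after 16 hr at 37 C with 1 uM doxycycline induction. The inducer was added 2 hr after compound transfer to Tet-on ROR gamma CHO cells.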

[7] = biological target: Nuclear receptor ROR-gamma (Homo sapiens) (UniProt P51449); experiment: qHTS assay to identify small molecule antagonists of the retinoid-related orphan receptor gamma (ROR-gamma) signaling pathway (AID 1159521; further: top concentration of the series differs between compounds; nearly all actives have a fitted effect of over 50% in size)
Summary of the method: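 Antagonist read-out: drop in luminescence (ONE-Glo) from an RORE-LUC reporter in CHO cells with doxycycline-inducible ROR-gamma; 2 hr compound pretreatment, 1 uM doxycycline, 16 hr incubation at 37 C.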

[8] = qHTS assay to identify small molecule agonists of the AP-1 signaling pathway (AID 1159526; calls by dose curve)
[9] = biological target: Retinoic acid receptor RXR-alpha (Homo sapiens) (UniProt P19793); experiment: qHTS assay to identify small molecule agonists of the RXR signaling pathway (AID 1159527; calls by dose curve; further: nearly all actives have a fitted effect of over 35% in size)
Chain of Retinoic acid receptor RXR-alpha (Homo sapiens) (P19793 whole entry, looked up): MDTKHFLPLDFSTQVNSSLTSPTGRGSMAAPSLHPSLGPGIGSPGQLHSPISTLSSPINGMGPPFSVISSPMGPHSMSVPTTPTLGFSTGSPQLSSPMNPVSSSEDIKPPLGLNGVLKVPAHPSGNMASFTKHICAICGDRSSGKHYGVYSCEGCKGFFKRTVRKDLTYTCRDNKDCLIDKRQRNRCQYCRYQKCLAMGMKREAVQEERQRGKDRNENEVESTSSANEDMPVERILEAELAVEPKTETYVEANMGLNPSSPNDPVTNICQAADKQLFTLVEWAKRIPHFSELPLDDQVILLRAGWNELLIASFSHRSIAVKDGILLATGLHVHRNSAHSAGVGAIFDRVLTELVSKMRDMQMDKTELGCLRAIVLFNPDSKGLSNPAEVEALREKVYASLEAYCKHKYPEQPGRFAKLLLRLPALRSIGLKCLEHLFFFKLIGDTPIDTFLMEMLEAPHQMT
Summary of the method: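 Agonist-mode beta-lactamase reporter assay: HEK 293T RXR-alpha-UAS-bla cells treated 16 hr at 37 C with compounds, 9-cis retinoic acid as positive control. LiveBLAzer FRET substrate, 405 nm excitation, 460/530 nm emission.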

[10] = qHTS assay to identify small molecule agonists of the RXR signaling pathway - cell viability counter screen (AID 1159529)
Summary of the method: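 CellTiter-Glo luminescence gave viability in the wells also read for beta-lactamase. Cells (RXR-alpha-UAS-bla HEK 293T, 2% charcoal-stripped FBS medium) had 5 hr plating, then 16 hr compound exposure at 37 C; tetraoctyl ammonium bromide served as positive control.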

[11] = qHTS assay to identify small molecule antagonists of the retinoid acid receptor (RAR) signaling pathway - cell viability counter screen (AID 1159551); further: nearly all actives have a fitted effect of over 35% in size
Summary of the method: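 Cytotoxicity counter screen: ATP content quantified by CellTiter-Glo luminescence in C3RL4 cells treated 6 hr at 37 C with compound and retinol (1 uM final). Cells plated at 1,000/well and cultured overnight before dosing.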

[12] = qHTS assay to identify small molecule antagonists of the retinoic acid receptor (RAR) signaling pathway (AID 1159552; further: nearly all actives have a fitted effect of over 50% in size)
Summary of the method: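 Luminescent RARE reporter read-out in C3RL4 cells: 6 hr co-treatment at 37 C of test compounds with retinol at 1 uM final. Cells plated overnight beforehand; luciferase reagent incubated 30 min at room temperature before reading.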

[13] = qHTS assay to identify small molecule agonists of the retinoic acid receptor (RAR) signaling pathway (AID 1159553)
Summary of the method: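 Luminescence was measured 30 min after luciferase reagent addition at room temperature. Before that, C3RL4 reporter cells (1,000 per well, plated overnight) were treated with compound for 6 hr at 37 C and 5% CO2.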

[14] = qHTS assay to identify small molecule antagonists of the estrogen related receptor (ERR) signaling pathway from Tox21 library - cell viability counter screen (AID 1224834); further: nearly all actives have a fitted effect of over 30% in size
Summary of the method: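 CellTiter-Fluor fluorescence, read after 30 min at 37 C, measures viability of ERR cells. Cells plated at 2,000/well and incubated 6 h before pin-tool compound addition, then exposed 17.5 hours at 37 C.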

[15] = biological target: Luciferin 4-monooxygenase (Photinus pyralis) (UniProt P08659); experiment: qHTS assay to identify small molecule inhibitors of firefly luciferase (AID 1224835); further: series mostly up to about 120 µM; nearly all actives have a fitted effect of over 25% in size
Chain of Luciferin 4-monooxygenase (Photinus pyralis) (P08659 whole entry, looked up): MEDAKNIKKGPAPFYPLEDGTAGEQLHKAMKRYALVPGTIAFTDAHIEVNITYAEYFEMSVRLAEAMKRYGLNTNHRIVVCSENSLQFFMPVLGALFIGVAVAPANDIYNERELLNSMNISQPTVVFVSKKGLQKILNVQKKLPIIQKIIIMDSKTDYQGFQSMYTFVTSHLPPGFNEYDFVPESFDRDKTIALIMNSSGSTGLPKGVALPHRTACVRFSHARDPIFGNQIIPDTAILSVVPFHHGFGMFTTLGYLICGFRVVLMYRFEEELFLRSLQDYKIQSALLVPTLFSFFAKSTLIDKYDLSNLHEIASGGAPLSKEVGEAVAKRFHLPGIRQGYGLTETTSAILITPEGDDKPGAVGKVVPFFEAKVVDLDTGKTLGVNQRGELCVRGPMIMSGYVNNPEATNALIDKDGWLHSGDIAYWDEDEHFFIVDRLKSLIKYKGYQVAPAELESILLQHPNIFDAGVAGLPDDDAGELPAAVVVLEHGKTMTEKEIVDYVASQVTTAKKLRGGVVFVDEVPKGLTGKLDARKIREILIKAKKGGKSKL
Summary of the method: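 Inhibition of purified Photinus luciferase is measured by luminescence. Substrate levels (D-luciferin, ATP) sit at their KM values. Each compound is tested in a concentration series.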

[16] = qHTS assay to identify small molecule agonists of the constitutive androstane receptor (CAR) signaling pathway - cell viability counter screen (AID 1224836); further: series mostly up to about 92 µM; nearly all actives have a fitted effect of over 45% in size
Summary of the method: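 Cell viability multiplexed with the CAR agonist screen: CellTiter-Fluor fluorescence after 23 hr at 37 C. HepG2-CYP2B6-hCAR cells got compounds at 15 concentrations with PK11195 at 0.75 uM final.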

[17] = qHTS assay to identify small molecule antagonists of the constitutive androstane receptor (CAR) signaling pathway - cell viability counter screen (AID 1224837); further: series mostly up to about 92 µM; nearly all actives have a fitted effect of over 45% in size
Summary of the method: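 Cytotoxicity counter-screen: CellTiter-Fluor fluorescence after 23 h compound exposure (15-point qHTS) in double-stable HepG2-CYP2B6-hCAR cells, with 50 nM CITCO added.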

[18] = biological target: Nuclear receptor subfamily 1 group I member 3 (Homo sapiens) (UniProt Q14994); experiment: qHTS assay to identify small molecule antagonists of the constitutive androstane receptor (CAR) signaling pathway (AID 1224838);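 further: HepG2 cells stably expressing hCAR with CYP2B6 luciferase reporter stimulated by CITCO; nearly all actives have a fitted effect of over 40% in size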
Chain of Nuclear receptor subfamily 1 group I member 3 (Homo sapiens) (Q14994 whole entry, looked up): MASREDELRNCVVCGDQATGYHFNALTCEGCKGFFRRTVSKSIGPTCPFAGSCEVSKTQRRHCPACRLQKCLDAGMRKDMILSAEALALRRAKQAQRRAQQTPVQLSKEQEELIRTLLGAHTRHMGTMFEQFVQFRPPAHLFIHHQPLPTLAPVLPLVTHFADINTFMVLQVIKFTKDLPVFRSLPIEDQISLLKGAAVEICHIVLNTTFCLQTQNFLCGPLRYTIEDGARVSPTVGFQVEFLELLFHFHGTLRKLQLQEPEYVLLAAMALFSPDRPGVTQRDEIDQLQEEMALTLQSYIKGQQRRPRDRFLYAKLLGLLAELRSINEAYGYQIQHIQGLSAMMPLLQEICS
Summary of the method: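 Antagonism measured as luciferase signal (ONE-Glo, 30 min, room temperature) in CAR-stimulated cells: HepG2-CYP2B6-hCAR double-stable line exposed 24 hr at 37 C to compound in a 15-point series plus 50 nM CITCO.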

[19] = biological target: Nuclear receptor subfamily 1 group I member 3 (Homo sapiens) (UniProt Q14994); experiment: qHTS assay to identify small molecule agonists of the constitutive androstane receptor (CAR) signaling pathway (AID 1224839);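 further: HepG2 cells stably carrying human CAR and a CYP2B6 luciferase reporter; series mostly up to about 92 µM; nearly all actives have a fitted effect of over 15% in size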
Summary of the method: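 Luminescent ONE-Glo read-out after 24 hr, 37 C exposure of double-stable HepG2-CYP2B6-hCAR reporter cells to a 15-point compound series, in the presence of 0.75 uM PK11195 (final).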

[20] = qHTS assay to identify small molecule agonists of the AP-1 signaling pathway - cell viability counter screen (AID 1159525; calls by dose curve; further: nearly all actives have a fitted effect of over 55% in size)
Summary of the method: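 Intracellular ATP by Cell Titer Glo luminescence (30 min, RT) in the same ME-180 AP-1-bla wells after the 5 h compound exposure at 37 °C. Normalised to tetra n-octyl ammonium bromide and DMSO controls.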

Measured: Potency

CC(=O)OC1CCCCC1C(C)(C)C (stereo not given)
not listed: [20]
inactive: all other assays above

Cc1cc(-c2ccccc2)nnc1NCCN1CCOCC1
not listed: [19] | [20]
inactive: all other assays above

CN(C)CCCO[C@@H]1[C@H]2OC(C)(C)O[C@H]2O[C@@H]1C(O)CO (stereo not given in full)
not listed: [1] | [5]
inactive: all other assays above

CCC(C)OC(C)CC (stereo not given)
not listed: [1] | [20]
inactive: all other assays above

CCCCCC(C)O (stereo not given)
not listed: [19] | [20]
inactive: all other assays above

CC(C)Nc1ccccc1
not listed: [5]
inactive: all other assays above
